For the experiment, the system named is Cdc42. Kind of experiment: fluorescent GTP concentration effect on GTPase potency – biochemical, four GTPases, bead flow cytometry, mechanism study, profiling panel (AID 743330). The conditions noted are these: bead-based flow cytometry, fluorescent GTP binding to GTPases. A general note: In flow cytometry, cells or beads pass a laser one at a time.

2 compounds from PubChem BioAssay AID743330 (NMMLSC, 2014) can be followed below.

Active and inactive are the calls of the source. How the calls were made is not given here.

For the compound `CCC1(C)Cc2c(sc(NC(=S)NC(=O)c3ccccc3)c2C(=O)O)CO1` (configuration not stated), the call was inactive.

As for `CC1(C)Cc2c(sc(NC(=S)NC(=O)c3ccc(F)cc3)c2C(=O)O)CO1`, the EC50 (usually the concentration at which the effect is half-maximal) is 76 nM (active).
